This is a sample that favours compounds with a hit; in the whole collection about 3.5% have one here.
M1 PAM: potentiates human M1 receptor response to acetylcholine. activation, % at 3 µM. CHO-K1 hM1, Fluo-8 calcium fluorescence, ACh EC20; 0% = ACh EC20, 100% = maximal ACh. AID 588819. P11229. 360,000 tested, 0.088% active; in the data active means activation above about 19%, passing the limit was not always enough
Myeloid diff MLP: promotes myeloid progenitor differentiation. ER-HoxA9 myeloid progenitors, lysozyme-GFP differentiation, flow cytometry. calls only at 10 µM. 360,000 tested, 1% active. AID 624256;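 active means normalized GFP-positive differentiation at or above the plate's own cutoff, the solvent-only control mean plus 3 SD; inconclusive means no clear call, values can overlap the other calls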;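 further: cells exposed to compound for four days before flow analysis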
ATG4B inh: inhibitors of human ATG4B cysteine protease; inhibition, % at 8.33 µM; AID 504462; Q9Y4P1; ATG4B cleavage of LC3-PLA2, NBD-HPC fluorescence, 1 h; 340,000 tested, 0.51% active; in the data active means inhibition above about 40%
Target sequence (Q9Y4P1 whole entry, looked up): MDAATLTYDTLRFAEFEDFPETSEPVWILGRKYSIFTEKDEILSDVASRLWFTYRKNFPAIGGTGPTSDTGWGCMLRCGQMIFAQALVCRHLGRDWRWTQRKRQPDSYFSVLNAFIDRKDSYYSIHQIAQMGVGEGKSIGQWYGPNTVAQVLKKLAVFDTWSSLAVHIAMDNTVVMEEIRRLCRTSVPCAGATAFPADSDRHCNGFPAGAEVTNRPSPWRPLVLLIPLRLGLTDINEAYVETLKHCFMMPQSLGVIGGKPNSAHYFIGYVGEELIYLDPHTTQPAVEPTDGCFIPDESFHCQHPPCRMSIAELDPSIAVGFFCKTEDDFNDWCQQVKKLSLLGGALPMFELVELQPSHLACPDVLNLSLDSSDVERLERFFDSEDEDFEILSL
SKN-1 block: C. elegans SKN-1 inhibition | inhibition, % at 21.8 µM | 360,000 tested, 0.49% active | C. elegans VP596 Pgst-4::GFP/RFP ratio, acrylamide-induced, 24 h;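 active means interference check ratio from 0.5 to 1.5 plus GFP to RFP signal ratio inhibition reaching or exceeding a fixed threshold, cut at about 30% in these data, passing the limit was not always enough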
M1 antag: human CHRM1 antagonism; CHO-K1 hM1, Fluo-8 calcium fluorescence, ACh EC80 antagonist; P11229; 360,000 tested, 1.3% active; inhibition, % at 3 µM; AID 588852;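 active means percent inhibition above its own plate's cutoff, namely the mean of that plate's compound wells plus 3 SD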;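 further: peak over basal fluorescence ratio during 140 s after agonist addition; 0% = ACh EC80 plus DMSO and 100% = DMSO alone without agonist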
CHRM1 agonist: agonists of human M1 muscarinic receptor; P11229; CHO-K1 hM1, Fluo-8 calcium fluorescence, agonist mode; 0% DMSO, 100% acetylcholine EC100; activation, % at 3 µM; 360,000 tested, 0.33% active; AID 588814;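 active means activation above the run's mean compound activation plus 3 SD, cut at about 16% in these data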;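 further: peak over basal fluorescence ratio within a 140 s kinetic read after compound addition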
Myeloid diff CP1: compounds promoting myeloid differentiation; shares compounds with Myeloid diff MLP; ER-HoxA9 myeloid progenitors, GFP/Mac1 double-positive flow; calls only; 2,300 tested, 2% active;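 active means share of green or green-and-red cells above 9 and 9% in run 1 or 4 and 3% in run 2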
GFP autofluor: flagged as fluorescent in myeloid differentiation counter-screen; ER-HoxA9 myeloid progenitors, no estrogen, GFP autofluorescence flow cytometry; vehicle wells 0%, positive control 100%; fluorescence response, % (concentration not given with the values); 2,300 tested, 7.4% active; shares compounds with Myeloid diff MLP;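 active means over 5% cells positive for green fluorescent reporter, or over 2% positive for both it and APC stain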;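 further: range taken on the double positive population between DMSO and positive control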
* = called active by the depositor; i = inactive; ? = inconclusive; . = not tested or not shown; + = active, no number.

SMILES	M1 PAM	Myeloid diff MLP	ATG4B inh	SKN-1 block	M1 antag	CHRM1 agonist	Myeloid diff CP1	GFP autofluor
COc1ccccc1CNC(=O)CSc1ccsc1[N+](=O)[O-]	0	i	24	-10	-4	-10	i	1
Cc1ccc(C(=O)COC(=O)CNC(=O)Cc2ccccc2)cc1	2	i	3	-10	-6	-3	.	.
O=[N+]([O-])c1ccc(/C=C/c2ccc3ccccc3n2)cc1	1	i	-6	4	5	-9	.	.
CC1CCc2sc(C(=O)NNC(=S)NC3CC3)cc2C1 (centres undefined)	-7	i	-2	-2	2	-4	.	.
COC(=O)C(CC(C)C)NC(=O)C(N)Cc1ccccc1 (centres undefined)	5	i	-17	-9	-3	-4	.	.
CCOC(=O)c1cc2c(=O)n3ccccc3nc2n(C(C)C)c1=NC(=O)c1c(-c2c(F)cccc2Cl)noc1C	-9	+	-9	-1	4	-10	i	0
COc1ccc(-c2nn(-c3ccccc3)cc2/C=N/Nc2ccc(S(N)(=O)=O)cc2[N+](=O)[O-])cc1OC	3	i	1	7	-1	-4	i	0
COc1ccc(OCC(=O)Nc2ccc3c(c2)CCC3)cc1	8	i	3	13	-10	-6	.	.
CC/C(=N\NC(=O)c1nnn(-c2nonc2N)c1-c1cccs1)c1ccccc1	11	i	-3	3	-10	2	.	.
CC(=O)c1ccc(Nc2nc(-c3ccccc3)nc3ccccc23)cc1	5	i	2	14	-9	-3	.	.
Cc1n[nH]c(C)c1N1C(=O)c2cccc3c(Br)ccc(c23)C1=O	0	i	-7	0	4	-1	i	0
COc1cc2oc(=O)cc(CN3CCCCCCC3)c2cc1Cl	-3	i	.	19	-18	-6	.	.
O=S(=O)(c1ccc2ccccc2c1)N1CCN(c2ccc(O)cc2)CC1	1	+	-15	-5	2	0	i	0
CCOc1ccccc1NC(=O)c1ccccc1-c1nc(-c2ccccc2)no1	-3	+	-2	4	7	-2	i	0
O=[N+]([O-])c1ccc(S(=O)(=O)N2CCN(C3CCN(Cc4ccccc4)CC3)CC2)cc1	-20	i	-1	2	12	-13	.	.
CC1CCC(C(C)C)C(OCC(O)CN2CCCC(C)C2)C1 (centres undefined)	-13	i	-12	-8	15	-8	.	.
O=C(Nc1cccc(O)c1)N1CCOCC1	9	.	-4	-2	-16	0	.	.
CC(=O)c1c(O)cc(=O)n(-c2ccccc2)c1-c1ccc(C)cc1	2	i	1	13	-23	2	i	0
CCOc1ccc(CN(C)C(=O)c2ccc3c(c2)NC(=O)C(C)S3)cc1OC (centres undefined)	-3	i	-9	-1	3	-1	.	.
COC(=O)c1cnc(Nc2nc(C(N)Cc3ccc(OC)cc3)cs2)nc1C(F)(F)F (centres undefined)	3	i	.	20	-4	4	.	.
COc1ccc(Cc2c(-c3ccc(OC)c(OC)c3)nc3ccc(C)cn23)c(C)c1	-2	i	.	2	-8	-6	.	.
CCC(=O)N(C)C[C@@H]1Oc2ncc(Br)cc2C(=O)N([C@H](C)CO)C[C@H]1C	4	i	.	-6	-18	-2	.	.
COc1ccc(S(N)(=O)=O)cc1C(=O)OCC(=O)NC(C)(C#N)C1CC1 (centres undefined)	7	i	2	-6	-5	-4	.	.
COC(=O)c1ccc(NC(=S)NC2CCCCC2C)cc1 (centres undefined)	-9	+	17	-15	3	2	i	0
CCCCN(CCCC)/C(N)=N/c1nc(C)cc(C)n1	0	i	4	-3	2	-8	.	.
SMILES	M1 PAM	Myeloid diff MLP	ATG4B inh	SKN-1 block	M1 antag	CHRM1 agonist	Myeloid diff CP1	GFP autofluor
CC(C)C[C@H](NC(=O)N1CCn2c1nc1ccccc12)C(=O)N[C@@H](C(=O)O)c1ccccc1	3	+	-12	0	-7	-2	i	0
N#CCC(CNc1ncc(C(F)(F)F)cc1Cl)OC(=O)c1cccc([N+](=O)[O-])c1 (centres undefined)	-4	i	5	12	-16	-6	i	1
c1ccc(CSCc2cn3ccsc3n2)cc1	12	i	-2	7	-4	2	.	.
COc1cc(CNc2ccc3[nH]c(=O)[nH]c3c2)ccc1OCc1ccc(F)cc1	-1	i	-6	-6	-7	-1	i	0
CCOC(=O)C1(Nc2nccs2)Sc2ccccc2NC1=O (centres undefined)	6	+	-14	8	-5	-2	i	0
Cc1ccc(S(=O)(=O)N2CCCCC2CCNC(=O)C(=O)Nc2ccccc2F)cc1 (centres undefined)	6	+	2	-5	-8	-2	i	0
Oc1ccc(Br)c(CN2CCN(c3ncc(Cc4ccccc4)cn3)CC2)c1	.	i	.	-1	.	.	.	.
CN1/C(=C\C(=O)CSc2nnc(N)s2)C(C)(C)c2ccccc21	6	i	-7	14	-6	-5	.	.
O=C(Cc1ccccc1)N/N=C/c1ccc(-c2ccc([N+](=O)[O-])cc2)o1	1	+	-4	-11	-5	-6	i	3
CCCCCC(=O)O/N=C(\C)c1ccn(S(=O)(=O)c2ccccc2)c1	3	i	9	30	-1	2	.	.
O=C(Nc1ccc(Cl)cn1)c1ccc([N+](=O)[O-])o1	14	+	-4	2	-8	-3	i	1
CC(C)CN(C(=O)c1ccc([N+](=O)[O-])s1)c1c(N)n(Cc2ccccc2)c(=O)[nH]c1=O	2	+	-8	16	-3	-3	i	1
Clc1cccc(Cl)c1C1Nc2cccc3cccc(c23)N1	5	+	20	12	-1	-1	i	0
COCC(C)NCc1cccc(OC)c1OC (centres undefined)	8	i	-2	0	-5	-4	i	0
COc1ccc(C(C)(O)c2nc(-c3ccc(F)cc3OC)cs2)cc1 (centres undefined)	-6	i	.	21	8	-2	i	0

Compound activity as filed in PubChem.
